Screens deposited in PubChem by National Center for Advancing Translational Sciences (NCATS).
MCF10A rereplic: A quantitative high throughput screen for small molecules that induce DNA re-replication in MCF 10a normal breast cells. MCF 10A DNA re-replication, Hoechst nuclear intensity, 48 h. Potency, µM (top dose mostly 46.1 µM), most hits filed as activators. hit rate 2.9% among 350,000. AID 624296, 2012; also: nearly all actives have a fitted effect of over 50% in size
ELG1 DNA repair: qHTS screen for small molecules that inhibit ELG1-dependent DNA repair in human embryonic kidney (HEK293T) cells expressing luciferase-tagged ELG1; AID 504467, 2011; hit rate 2.3% among 330,000; Potency, µM (doses to about 46.1 µM), actives largely listed as inhibitors; HEK293T ELG1-luciferase reporter, luminescence, 16 h; DNA damage induced by 5-fluorouridine; also: nearly all actives have a fitted effect of over 55% in size
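DMSO vehicle served as the neutral condition. Each well held 2,000 cells given 5-fluorouridine plus compound; after 16 hr at 37 °C/5% CO2, ONE-Glo was added and luciferase measured 30 min later.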
SW480 rerep: A quantitative high throughput screen for small molecules that induce DNA re-replication in SW480 colon adenocarcinoma cells; SW480 DNA re-replication, Hoechst DNA content imaging, 48 h; Potency, µM (top dose mostly 46.1 µM), most hits filed as activators; hit rate 1.8% among 340,000; AID 624297, 2012; also: nearly all actives have a fitted effect of over 55% in size
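Readout is total intensity of Hoechst-stained nuclei, excited at 405 nm and collected at 500-530 nm. Compound treatment lasted 48 hr at 37 C in 5% CO2 before staining.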
Gal4-VP16 FLuc: VP16 counterscreen qHTS for inhibitors of ROR gamma transcriptional activity; Drosophila S2 Gal4-VP16 UAS-luciferase, luminescence, 20 h; Potency, µM (titrated, usually from 53.6 µM), most hits filed as inhibitors; AID 2546, 2010; hit rate 3.5% among 310,000;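 also: Gal4-VP16 expression switched on by copper sulfate through the metallothionein promoter; nearly all actives have a fitted effect of over 50% in size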
RORg inh: qHTS for inhibitors of ROR gamma transcriptional activity; Nuclear receptor ROR-gamma (Mus musculus), P51450; Drosophila S2 Gal4-RORgamma UAS-luciferase reporter, 20 h; Potency, µM (doses to about 53.6 µM), usual class: inhibitors; hit rate 5.4% among 310,000; also: nearly all actives have a fitted effect of over 60% in size
Target sequence (P51450 whole entry, looked up, the tested form may be a part): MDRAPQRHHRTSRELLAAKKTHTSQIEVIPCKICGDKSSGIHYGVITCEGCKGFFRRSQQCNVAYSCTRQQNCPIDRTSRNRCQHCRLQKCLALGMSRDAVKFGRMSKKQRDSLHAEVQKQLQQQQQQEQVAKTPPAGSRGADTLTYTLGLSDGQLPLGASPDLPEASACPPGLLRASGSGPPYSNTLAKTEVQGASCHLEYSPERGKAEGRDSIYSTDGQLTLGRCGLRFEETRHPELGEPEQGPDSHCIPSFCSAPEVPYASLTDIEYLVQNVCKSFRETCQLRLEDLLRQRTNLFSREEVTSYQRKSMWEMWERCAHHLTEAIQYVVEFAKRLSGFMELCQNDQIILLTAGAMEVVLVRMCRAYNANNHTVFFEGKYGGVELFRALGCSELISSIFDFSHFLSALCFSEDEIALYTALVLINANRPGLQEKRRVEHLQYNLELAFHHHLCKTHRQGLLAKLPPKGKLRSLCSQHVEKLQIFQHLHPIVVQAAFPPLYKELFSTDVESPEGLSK
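Stably transfected Drosophila Schneider cells are the test system, with ROR gamma fused to Gal4 and luciferase under UAS control; luminescence is read after 20 hr of 700 uM copper sulfate induction at ambient temperature.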
Hits are given with their value; 0 = inactive; ? = inconclusive; - = no result given; [ ] = another dose, or the depositor's remark. The list is not random: actives were taken first. Their share in the collection is about 10%. Calls follow the shape of the dose curve; as a rule, active = well fitted curve in the direction sought with a large enough effect; inconclusive = small, poorly fitted or top-dose-only effect, or another doubt; inactive = no such curve, though single readings can be large; an effect the other way counts as inactive or inconclusive.

SMILES	MCF10A rereplic	ELG1 DNA repair	SW480 rerep	Gal4-VP16 FLuc	RORg inh
O=C(O)c1ccc(Cl)c(NC(=S)NC(=O)c2cccc(COc3ccccc3)c2)c1	8.2µM	0	0	0	?
CC1=C(C(=O)OCc2ccc(C)cc2)C(c2ccc(O)c([N+](=O)[O-])c2)NC(=O)N1 (stereo unspecified)	?	0	0	0	0
COc1ccc(S(=O)(=O)N/N=C\c2ccc3c(c2)OCO3)c(OC)c1	0	?	0	11µM	?
CC(NC(=O)/C=C/c1ccco1)c1nc2ccccc2n1Cc1cccc(Cl)c1 (stereo unspecified)	?	0	0	11µM	?
CC12CCC(C/C1=N\N=C1\NC(=O)/C(=C\c3cccc(Br)c3)S1)C2(C)C (stereo unspecified)	18µM	0	0	11µM	10µM
CN(C)c1ccc(N2C(=O)CSC2=S)cc1	?	?	0	?	?
N#Cc1nc(-c2ccc(OCc3ccccc3)cc2)oc1NCc1cccnc1	0	?	0	?	0
O=C(NCCCN1CCCC1=O)c1ccc(NS(=O)(=O)c2ccccc2)cc1	0	0	0	-	-
CC(=O)Nc1ccc(-c2nnc(SCc3c(C)cc(C)cc3C)n2C)cc1	0	?	0	0	0
c1ccc(N(c2ccccc2)c2nc(N3CCCC3)nc(-n3ccnc3)n2)cc1	3.7µM	?	?	11µM	7.1µM
NNc1nc(-c2ccccc2)cc(-c2ccc(Br)cc2)n1	0	0	?	?	18µM
Cc1ccc(-c2cn(-c3ccccc3F)c(=S)[nH]2)cc1	0	?	0	7.08µM	1.78µM
COc1ccccc1C(=O)COC(=O)C1(C)CC1(Cl)Cl (stereo unspecified)	0	?	0	-	-
CCN(CC)c1c([N+](=O)[O-])c(=O)n(C)c2ccccc12	0	0	?	0	0
CC1(C)CCC[C@@](C)([C@H]2CC[C@]3(C)[C@@H]2[C@H](O)CC2[C@@]4(C)CC[C@H](O)C(C)(C)[C@@H]4[C@@H](O)C[C@]23C)O1 (stereo partly specified)	-	-	-	0	?
Brc1ccc(-c2csc3[n+]2CCCCC3)cc1	0	?	0	0	0
O=C(O)CSc1c[nH]c2ccccc12	0	0	0	0	0
CC1CN(C(=O)c2cc(F)c(F)cc2Cl)CC(C)O1 (stereo unspecified)	0	-	0	-	-
CC(CNS(=O)(=O)c1ccc2c(c1)NC(=O)CCS2)c1ccccc1 (stereo unspecified)	0	0	0	0	0
CC[C@H](C)[C@H](NC(=O)[C@H](Cc1ccc(O)cc1)NC(=O)[C@@H]1CCCN1C(=O)[C@H](CCCN=C(N)N)NC(=O)[C@H](CCCN=C(N)N)NC(=O)[C@@H]1CCCN1C(=O)[C@H](CCCCN)NC(=O)[C@H](CC(N)=O)NC(=O)[C@H](CCC(N)=O)NC(=O)[C@H](Cc1ccc(O)cc1)NC(=O)[C@H](CC(C)C)NC(=O)[C@@H]1CCC(=O)N1)C(=O)N[C@@H](CC(C)C)C(=O)O	-	-	-	0	0
Cc1nc(NS(=O)(=O)c2ccc(N)cc2)nc(C)c1Br	0	-	0	0	0
CC(N=C1NS(=O)(=O)c2ccccc21)C(=O)N1CCc2ccccc2C1 (stereo unspecified)	0	0	0	0	?
CC(=O)Nc1ccc(-n2cc(-c3ccccc3)[nH]c2=S)cc1	0	?	0	0	?
COc1ccc(-c2ccc3oc(-c4ccc(OC)cc4)c(C#CC4(O)CCCCC4)c3c2)cc1	?	-	0	-	-
Cc1cccc(Cn2cc(/C=C/[N+](=O)[O-])c3ccccc32)c1	21µM	0	?	?	?
SMILES	MCF10A rereplic	ELG1 DNA repair	SW480 rerep	Gal4-VP16 FLuc	RORg inh
C/C(CC(=O)Nc1ccccn1)=N\NC(=O)c1ccccc1O	0	?	1.3µM	?	0
O=C(CC1(O)C(=O)Nc2cc(Cl)cc(Cl)c21)c1ccccc1O (stereo unspecified)	15µM	0	?	?	?
COc1ccc(C(=O)Oc2ccc(/C=N/O)cc2)cc1	0	?	0	11µM	11µM
CSc1ccc(-c2nc(CSCC(=O)NC3CC3)c(C)o2)cc1	0	0	0	?	8.9µM
CC(C)Oc1ccc(CCc2n[nH]c(=S)n2-c2ccccc2)cc1	0	?	0	0	7.1µM
O=C(NC(=S)N1CCN(c2nc(-c3ccccc3)cs2)CC1)c1cncc(Br)c1	21µM	?	16µM	0.22µM	0.22µM
CCNC(=S)NNC(=O)c1cc(Br)cs1	0	0	16µM	0	0
O=C(Nc1cc(C(F)(F)F)ccc1N1CCOCC1)C1CCCO1 (stereo unspecified)	0	0	0	-	-
C=CCSc1nnc(NC(=O)C23CC4CC(CC(NC(C)=O)(C4)C2)C3)s1	0	0	0	12.6µM	0
COc1ccc(-c2sc3ccc(OC)cc3c2C#Cc2cncn2C)cc1	?	5.8µM	0	-	-
Cc1ccc(-n2c(C)cc(C(=O)CSc3nnnn3C)c2C)cc1	?	?	0	12.6µM	?
CCOC(=O)c1sc(NC(=O)c2cccc(S(=O)(=O)N3CCc4ccccc43)c2)c(C#N)c1C	0	?	0	5.6µM	?
CCN1CCN(c2cc(C)c3cc(NC(=S)N4CCC5(CC4)OCCO5)ccc3n2)CC1	0	0	0	0	0
N=c1c2c(n(Cc3ccc([N+](=O)[O-])cc3)c3c1CCC3)CCCC2	0[9.22 µM]	8.2µM	0	0	0
CC(NC(=S)Nc1cccc(C(F)(F)F)c1)C(C)(C)C (stereo unspecified)	0	?	?	10µM	3.16µM
O=C(NCC(=O)N1CCN(S(=O)(=O)c2c(F)cccc2F)CC1)c1ccccc1F	0	0	0	-	-
Cc1ccc(NC(=O)c2sc(N)nc2-c2ccc([N+](=O)[O-])cc2)c(C)c1	0	0	0	0	0
S=c1[nH]nc(Nc2ccc(Cl)cc2)s1	0	?	0	0	?
COc1ccc(CCn2c(=N)c(C(=O)N3CCN(C)CC3)cc3c(=O)n4ccccc4nc32)cc1	9.2µM	0	23µM	0	0
O=C(Nc1ccccc1-c1nc2ccccc2[nH]1)c1sc2ccccc2c1Cl	0	0	0	0	0
CCN(CC)S(=O)(=O)c1ccc(N2CCCC2)c(C(=O)OCC(=O)Nc2cc(C)on2)c1	0	?	0	0	0
Cc1cc(C)n(C(=O)/C(C#N)=N/Nc2cc(Cl)cc(Cl)c2)n1	?	16µM	0	?	?
CN(C)S(=O)(=O)c1cccc(NC(=S)NC23CC4CC(CC(C4)C2)C3)c1	?	0	?	?	4.5µM
COc1ccccc1N1CCN(S(=O)(=O)CCNC(=O)CC2CCCCC2)CC1	0	12µM	0	-	-
N#C/C(=C(/O)c1ccc2c(c1)OCO2)c1nc2cc(C(F)(F)F)ccc2s1	0	0	?	?	0[1.91 µM]
CC(C)[C@H](NC(=O)OC(C)(C)C)[C@@H](O)CC(=O)C(C)(C)C	-	-	-	0[10 µM]	0[10 µM]
